The text below walks through data of PubChem BioAssay (NCATS).

Assay [1] addresses Cytochrome P450 2D6 (Homo sapiens) (UniProt P10635). The experiment in a line: Cytochrome P450 family 2 subfamily D member 6 (CYP2D6) small molecule antagonists: luciferase biochemical (cell-free) qHTS assay (AID 1645840). Also: nearly all actives have a fitted effect of over 55% in size. Also: potency is read from the fitted curve at half-maximal effect. As to activity change, negative = inhibition: series mostly up to about 57 µM; % is scaled to controls: 0 for no effect and ±100 for the full control effect. A digest of the protocol: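 P450-Glo CYP2D6 system: proluciferin substrate converted by enzyme to luciferin, read by luminescence proportional to activity. Enzyme-substrate mix with compound 10 min at room temperature, then NADPH regeneration 1 h before detection reagent.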
A general note: qHTS replaces the single test concentration by a dilution series.

Assay [2] has as its target Cytochrome P450 2C9 (Homo sapiens) (UniProt P11712). Description: Cytochrome P450 family 2 subfamily C member 9 (CYP2C9) small molecule antagonists: luciferase biochemical (cell-free) qHTS assay (AID 1645842). Also: nearly all actives have a fitted effect of over 55% in size. Also: potency is read from the fitted curve at half-maximal effect. As to activity change, negative = inhibition: series mostly up to about 57 µM; % is scaled to controls: 0 for no effect and ±100 for the full control effect. A digest of the protocol:
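P450-Glo CYP2C9 system: proluciferin substrate with enzyme in mix containing 0.4% BSA, 10 min at room temperature, then NADPH regeneration solution added and incubated 1 h at 37C. Detection reagent stopped reaction; luminescence read after 20 min as RLU.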

Assay [3] is described as follows: Primary qHTS for small molecule stabilizers of the endoplasmic reticulum resident proteome: Secreted ER Calcium Modulated Protein (SERCaMP) assay (AID 1508630; active = well fitted curve in the direction sought with a large enough effect; an effect the other way counts as inactive or inconclusive; also: % is scaled to controls: 0 for no effect and ±100 for the full control effect). An outline of the steps:
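The SH-SY5Y reporter protocol was run at 3 concentrations up to 38.3 uM (primary) or 11 concentrations (follow-up): 16 h compound, 100 nM thapsigargin for 4 h, then extracellular luciferase luminescence.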

The nature of assay [4]: Primary qHTS for inhibitors of nuclear receptor binding SET domain protein 2 (NSD2) in an isogenic RCH-ACV NSD2 p.E1099K mutant (9B) (AID 1645876; active = well fitted curve in the direction sought with a large enough effect; an effect the other way counts as inactive or inconclusive; also: nearly all actives have a fitted effect of over 70% in size; also: potency is read from the fitted curve at half-maximal effect).
The nature of assay [5]: Primary qHTS for inhibitors of nuclear receptor binding SET domain protein 2 (NSD2) in an RCH-ACV wild type WT cells (2C) (AID 1645877; active = well fitted curve in the direction sought with a large enough effect; an effect the other way counts as inactive or inconclusive; also: nearly all actives have a fitted effect of over 70% in size; also: potency is read from the fitted curve at half-maximal effect).
A short description of assay [6]: Confirmatory qHTS for small molecule stabilizers of the endoplasmic reticulum resident proteome: Secreted ER Calcium Modulated Protein (SERCaMP) assay (AID 1508628; active = well fitted curve in the direction sought with a large enough effect; an effect the other way counts as inactive or inconclusive; also: series mostly up to about 76 µM; % is scaled to controls: 0 for no effect and ±100 for the full control effect; nearly all actives have a fitted effect of over 40% in size). A digest of the protocol: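 GLuc-SERCaMP-expressing SH-SY5Y cells, pretreated 16 h with compound, are challenged with thapsigargin to empty ER calcium stores; after 4 h, coelenterazine is added directly to the medium and luminescence is imaged.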

Assay [7] in a line: Cell Viability qHTS for small molecule stabilizers of the endoplasmic reticulum resident proteome (AID 1508629; active = well fitted curve in the direction sought with a large enough effect; an effect the other way counts as inactive or inconclusive;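 also: potency is read from the fitted curve at half-maximal effect; compound exposure about 46 h in total before the viability read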). Particulars: cell viability counter-screen, 100 nM thapsigargin for final 4 h.
For assay [8], the target named is Cytochrome P450 3A4 (Homo sapiens) (UniProt P08684). The experiment in a line: Cytochrome P450 family 3 subfamily A member 4 (CYP3A4) small molecule antagonists: luciferase qHTS assay (AID 1645841). Also: nearly all actives have a fitted effect of over 45% in size. Also: potency is read from the fitted curve at half-maximal effect. An outline of the steps: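 P450-Glo CYP3A4 enzyme with proluciferin substrate preincubated 10 min with compound at room temperature, then NADPH regeneration 1 h. Luciferin detection reagent added for 20 min; luminescence recorded. Ketoconazole positive control.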

Assay [9] addresses N-terminal Xaa-Pro-Lys N-methyltransferase 1 (Homo sapiens) (UniProt Q9BV86). The experiment in a line: Confirmatory qHTS for Inhibitors of N-terminal methyltransferase 1 (NTMT1): MTaseGlo Assay (AID 1645874; active = well fitted curve in the direction sought with a large enough effect; an effect the other way counts as inactive or inconclusive; also: nearly all actives have a fitted effect of over 65% in size; also: potency is read from the fitted curve at half-maximal effect;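 as to activity change, negative = inhibition: luminescence from SAH made as NTMT1 methylates SPKRIA peptide using SAM; series mostly up to about 100 µM; 0% = DMSO control and -100% = no-enzyme control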). An outline of the steps:
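Room-temperature NTMT1 reaction, 30 min, with 100 uM SAM and 1 uM SPKRIA substrate; enzyme 125 nM. Read-out: MTase-Glo luminescence, normalized to no-enzyme and DMSO controls.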

Assay [10] is described as follows: A High-Content qHTS Against Drug Library for the Identification of Small Molecules that Inhibit DYT1 Early Onset Primary Dystonia-Associated Cell Pathology (AID 1645839; calls by dose curve; also: series mostly up to about 46 µM). A digest of the protocol:
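Cells were seeded and left for 24 h, then dosed with compound alongside tetracycline induction of mutant EGFP-TorsinA. They were incubated for 48 h, fixed in 4% paraformaldehyde, permeabilized and imaged for mislocalization (%pathology) and cell count.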

“And” between values parts separate entries of the source, which are not always exact repeats. Equal entries are not always repeated. Inconclusive results are not listed. More than one record can exist for a structure, and the calls need not agree. The source made the active and inactive calls. Unless noted, calls follow the shape of the dose curve; as a rule, active = well fitted curve in the direction sought with a large enough effect in the repeat runs; inconclusive = weak or mixed curves; inactive = no such curve, though single readings can be large; an effect the other way counts as inactive or inconclusive. Peptide text beside a SMILES is read from it.

Chain of Cytochrome P450 2C9 (Homo sapiens) (P11712 whole entry, looked up): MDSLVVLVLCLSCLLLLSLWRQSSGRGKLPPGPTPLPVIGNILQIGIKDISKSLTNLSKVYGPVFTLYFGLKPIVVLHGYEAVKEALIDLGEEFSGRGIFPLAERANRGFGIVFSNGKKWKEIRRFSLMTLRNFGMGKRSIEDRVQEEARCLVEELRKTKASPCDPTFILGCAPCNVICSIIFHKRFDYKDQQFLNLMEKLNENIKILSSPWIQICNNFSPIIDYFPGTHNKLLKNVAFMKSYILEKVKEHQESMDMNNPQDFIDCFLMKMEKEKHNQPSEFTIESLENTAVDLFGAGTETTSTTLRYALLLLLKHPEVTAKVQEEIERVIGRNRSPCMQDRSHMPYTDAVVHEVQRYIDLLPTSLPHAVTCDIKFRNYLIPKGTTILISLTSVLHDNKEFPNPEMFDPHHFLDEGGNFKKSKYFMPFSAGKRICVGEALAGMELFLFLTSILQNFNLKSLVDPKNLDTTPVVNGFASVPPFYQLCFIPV
Chain of N-terminal Xaa-Pro-Lys N-methyltransferase 1 (Homo sapiens) (Q9BV86 whole entry, looked up): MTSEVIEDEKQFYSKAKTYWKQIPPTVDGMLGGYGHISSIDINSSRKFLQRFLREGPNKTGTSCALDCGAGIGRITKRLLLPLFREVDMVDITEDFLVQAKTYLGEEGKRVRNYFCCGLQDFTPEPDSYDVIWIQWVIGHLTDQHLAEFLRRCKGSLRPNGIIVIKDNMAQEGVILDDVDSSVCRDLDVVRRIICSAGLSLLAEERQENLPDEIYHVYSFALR
Chain of Cytochrome P450 3A4 (Homo sapiens) (P08684 whole entry, looked up): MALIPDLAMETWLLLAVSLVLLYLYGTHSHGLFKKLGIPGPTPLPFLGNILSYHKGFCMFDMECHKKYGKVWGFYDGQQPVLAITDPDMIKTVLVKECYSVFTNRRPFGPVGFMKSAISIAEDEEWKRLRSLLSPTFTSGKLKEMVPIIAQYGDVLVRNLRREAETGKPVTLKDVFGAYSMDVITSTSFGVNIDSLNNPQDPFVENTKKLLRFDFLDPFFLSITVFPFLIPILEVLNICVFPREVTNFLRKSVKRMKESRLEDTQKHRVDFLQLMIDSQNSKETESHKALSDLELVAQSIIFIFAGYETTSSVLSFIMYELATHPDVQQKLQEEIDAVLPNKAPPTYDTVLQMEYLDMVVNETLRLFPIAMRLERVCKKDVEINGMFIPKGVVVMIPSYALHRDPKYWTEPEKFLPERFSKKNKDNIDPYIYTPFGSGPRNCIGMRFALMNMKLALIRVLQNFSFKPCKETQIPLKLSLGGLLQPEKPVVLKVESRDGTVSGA
Chain of Cytochrome P450 2D6 (Homo sapiens) (P10635 whole entry, looked up): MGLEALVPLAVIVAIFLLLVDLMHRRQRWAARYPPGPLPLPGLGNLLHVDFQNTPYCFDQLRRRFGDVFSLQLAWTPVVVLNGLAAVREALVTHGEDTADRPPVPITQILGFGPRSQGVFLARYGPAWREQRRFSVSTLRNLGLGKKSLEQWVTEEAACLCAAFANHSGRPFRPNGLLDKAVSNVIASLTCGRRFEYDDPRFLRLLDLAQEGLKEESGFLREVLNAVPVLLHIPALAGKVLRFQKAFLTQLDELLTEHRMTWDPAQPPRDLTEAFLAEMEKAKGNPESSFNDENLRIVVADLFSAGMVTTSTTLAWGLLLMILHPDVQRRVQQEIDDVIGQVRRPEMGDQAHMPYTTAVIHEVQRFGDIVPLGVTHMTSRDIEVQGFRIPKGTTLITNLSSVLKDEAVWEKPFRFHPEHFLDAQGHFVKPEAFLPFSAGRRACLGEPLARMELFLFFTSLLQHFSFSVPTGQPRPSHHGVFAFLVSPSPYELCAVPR

For the compound `Clc1cc(Cl)c(OCC#CI)cc1Cl`, the figures for the Potency in assay [1] and in [2] were 0.674 µM (active) and 6.01 µM (active), respectively.

For the compound `CN1Cc2c(N)cccc2C(c2ccccc2)C1` (stereo unspecified), the result in assay [3] was inactive. The Potency in assay [1] is 7.76 µM (active). The Potency result in [2], in assay [4] and in assay [5] was “inactive” each time.

Regarding `CC1=C(/C=C/C(C)=C/C=C/C(C)=C/CO)C(C)(C)CCC1`, the outcome in [3] was inactive.

For the compound `N#Cc1ccc2[nH]c(O)c(-c3ccc(CN4CCOCC4)cn3)c2c1`, the Potency in assay [1] is 12 µM (active) and 6.74 µM (active).

As for `CCCCC(C)(O)C/C=C/[C@H]1[C@H](O)CC(=O)[C@@H]1CCCCCCC(=O)OC` (stereo partly specified), the Potency was 10.7 µM (active) in [1] and 2.68 µM (active) in assay [2].

`c1ccc(Nc2nc3c(s2)CCCc2[nH]ncc2-3)nc1`: the Potency in assay [1] is 26.8 µM (active).

As for `CCCCCCCC(=O)O`, the Potency entry in [1] and in assay [2] was “inactive” in each case.

On to `O=C(O)c1cc(=O)c2c3nc4ccccc4oc-3cc(=O)c2[nH]1`, for which the Potency in [1] was 1.9 µM (active); in assay [2], 26.8 µM (active).

For `COC(=O)C1=C(C)NC(C)=C(C(=O)OCCCN2CCC(c3ccccc3)(c3ccccc3)CC2)[C@H]1c1cccc([N+](=O)[O-])c1`, the outcome in assay [6] was inactive. Further, the Potency in assay [7] was 25.1 µM (active) and 28.2 µM (active).

Take `CC(C)N=c1cc2n(-c3ccc(Cl)cc3)c3ccccc3nc-2cc1Nc1ccc(Cl)cc1`: the result in assay [3] was inactive. Further, the Potency in assay [1] is 1.34 µM (active).

For the compound `COc1cc2c(Nc3ccc(Cl)c(Cl)c3F)ncnc2cc1OCC1C[C@@H]2CN(C)C[C@@H]2C1` (stereo partly specified), the Potency in [1] was 16.9 µM (active); in assay [9], 15.1 µM (active); in assay [4], 2.95 µM (active); in assay [5], 2.63 µM (active) and 1.86 µM (active). Further, in [8], the Potency entry was “inactive”.

Take `CNC1CCN(C(Cc2cccc(-c3ccncc3)c2)C(=O)c2sc3c(F)ccc(F)c3c2Cl)CC1` (stereo unspecified): the Potency was 0.19 µM (active) in assay [1], 0.12 µM (active) in assay [8] and 10.7 µM (active) in assay [2].

On to `CC(=O)OC(C)OC(=O)C(C)c1ccc(-c2ccccc2)c(F)c1` (stereo unspecified), for which, in assay [10], the compound was called inactive. Besides, the Potency entry in [4] and in [5] was “inactive” in each case.

In the case of `c1ccc(C(OC2CCN(CCCc3nn[nH]n3)CC2)c2ccccc2)cc1`, in [1], the Potency was 6.01 µM (active). The Potency entry in assay [8], in assay [4] and in assay [5] was “inactive” in each case.

With `O=C1C[C@@H](c2ccc(O)cc2)Oc2cc(O)ccc21`, in [1], the Potency entry is “inactive”.

With `CCCCC/C=C\C/C=C\CCCCCCCC(=O)O`, the activity change, negative = inhibition in assay [3] was -23.8% [at 3.88 µM] (inactive).

With `Cc1cc(/C=C/c2ccc3cc(N(C)C)ccc3[n+]2C)c(C)n1-c1ccccc1`, the outcome in assay [3] was inactive.

Turning to `C[C@@H]1[C@H](O)[C@@H](C)/C=C/C=C\C=C\C=C\C=C\C=C\C=C\[C@H](O[C@@H]2O[C@H](C)[C@@H](O)[C@H](N)[C@@H]2O)C[C@@H]2O[C@](O)(C[C@@H](O)C[C@@H](O)[C@H](O)CC[C@@H](O)C[C@@H](O)CC(=O)O[C@H]1C)C[C@H](O)[C@H]2C(=O)O` (stereo in doubt), the Potency entry in assay [1] and in [2] was “inactive” each time.

On to `Nc1nc(N)c2nc(CNc3ccc(C(=O)N[C@@H](CCC(=O)O)C(=O)O)cc3)cnc2n1`, for which the Potency entry in [1], in assay [8] and in [2] was “inactive” in each case.

In the case of `NC(=O)c1ncn(C2OC(CO)C(O)C2O)n1` (stereo unspecified), the Potency entry in assay [1] was “inactive”.

`O=C(O)CCC(=O)C(=O)O`: the Potency result in [1] and in assay [2] was “inactive” each time.

For `CNc1nc(Nc2cnn([C@H]3CCN(C4COC4)C[C@@H]3F)c2Cl)ncc1C(F)(F)F`, the Potency result in assay [1] and in assay [8] was “inactive” in each case. Also, in [2], the Potency is 2.68 µM (active).

For the compound `COCCN(C)Cc1ccc2nc3sc(C(=O)N(C)C4CCCCC4)cn3c2c1`, the Potency entry in assay [1], in assay [8], in assay [4] and in assay [5] was “inactive” throughout.

Take `CC[C@@H](c1ccc(F)c(F)c1)n1c(C(=O)OC)c(-c2ccno2)[nH]c1=S`: the Potency result in [1] and in assay [9] was “inactive” in each case. In assay [2], the Potency was 0.756 µM (active).

For the compound `O=C(Nc1ccc(Br)cc1)c1cc(Br)c(Br)s1`, the Potency in assay [1] is 9.52 µM (active).

For `O=C(C1CC1)N1CC[C@@H](Cc2n[nH]c(=O)n2-c2ccc(-c3ccc4occc4c3)cc2)C1`, the Potency was 13.5 µM (active) in [1]; 6.74 µM (active) in assay [8]; 6.74 µM (active) in assay [2]; “inactive and 16.6 µM (active)” in assay [4]; “inactive and 18.6 µM (active)” in assay [5].

Regarding `CCOc1ccc(C(Nc2ccccn2)c2ccc3ccc(C)nc3c2O)cc1C` (stereo unspecified), the Potency result in assay [1] was “inactive”.

For the compound `COC(=O)C1=CO[C@@H](O[C@@H]2O[C@H](CO)[C@@H](O)[C@H](O)[C@H]2O)[C@@H]2[C@@H](C)[C@@H](O)C[C@H]12`, in [3], the outcome was inactive. Besides, the Potency entry in assay [4] and in assay [5] was “inactive” in each case.

For `COc1cccc2c1CCC[C@H]2CN(C)CCc1ccc2ccoc2c1`, the Potency in assay [1] is 0.0535 µM (active); in [2], 0.425 µM (active).

`CC(=O)N[C@@H](CC(=O)O)C(=O)N[C@@H](CCC(=O)O)C(=O)O` (Ac-Asp-Glu-OH): in assay [3], the result was inactive.

`O=C(O)CC/C=C\CC[C@H]1[C@@H](N2CCCCC2)[C@@H](O)C[C@@H]1OCc1ccc(-c2ccccc2)cc1`: the outcome in [3] was inactive.

`Cc1ccc(Sc2cncc3sc(C(N)=O)cc23)cc1`: the result in [3] was inactive. Moreover, the Potency result in assay [4] was “inactive”.

Consider `COc1c(C)c(C(=O)c2ccc(N)c(C(=O)O)c2)n2ccccc12`, for which the Potency entry in [1], in assay [9], in [4] and in [5] was “inactive” in each case. In addition, the Potency in assay [2] is 12 µM (active) and 10.7 µM (active).

With `OCC(S)CS` (stereo unspecified), the Potency in assay [1] is 16.9 µM (active).

With `COC(=O)CCC(=O)CN`, the Potency entry in [1] and in assay [2] was “inactive” throughout.

In the case of `Cc1c(C)c2c(c(C)c1O)CC[C@@](C)(CCC[C@H](C)CCC[C@H](C)CCCC(C)C)O2`, in [1], the Potency result was “inactive”.
